# Cl transport mod: KCC2 (human) Cl- transport modulation. B-score of Tl+ flux slope (higher = more flux/activation; lower = inhibition) at 10 µM. 2.2% of 190,000 active. KCC2 cells, thallium flux FluoZin-2 fluorescence. AID 1456;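 active = thallium flux slope and its plate-corrected score both differing from the plate sample mean at a set confidence after two filtering rounds, in either direction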;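 also: slope of fluorescence scaled to starting intensity during 10 to 20 s after thallium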
# ROMK primary: modulators of human ROMK potassium channel; P48048; Tet-inducible ROMK, thallium flux fluorescence; actives lie on both sides; B-score at 10 µM; 2% of 130,000 active;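 active = signal ratio slope over the read window, or its plate-corrected B-score, at least 3 SD from the plate mean, either direction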;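 also: B-score of the F/F0 ratio slope over 7 to 12 s after thallium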
# Target sequence (P48048 whole entry, looked up): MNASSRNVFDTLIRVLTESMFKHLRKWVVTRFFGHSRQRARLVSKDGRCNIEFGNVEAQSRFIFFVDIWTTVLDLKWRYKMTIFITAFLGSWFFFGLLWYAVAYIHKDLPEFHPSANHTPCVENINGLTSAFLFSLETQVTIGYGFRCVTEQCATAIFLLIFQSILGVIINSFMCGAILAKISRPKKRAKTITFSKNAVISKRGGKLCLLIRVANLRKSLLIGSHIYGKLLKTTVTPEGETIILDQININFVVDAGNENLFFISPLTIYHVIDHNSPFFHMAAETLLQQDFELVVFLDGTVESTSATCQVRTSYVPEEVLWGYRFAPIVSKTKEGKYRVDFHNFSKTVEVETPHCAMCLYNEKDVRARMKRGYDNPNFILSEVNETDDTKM
# Lmaj promast: reduces viability of Leishmania major promastigotes | resazurin fluorescence viability | inhibition, % at 10 µM | 9% of 200,000 active | AID 1063; in the data active = inhibition above about 50%;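 also: promastigotes grown with compound for 44 hours at 28 °C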
# Calpain2 inh: inhibitors of pig calpain II; purified calpain II, fluorogenic peptide substrate, 30 min; 0.37% of 220,000 active; inhibition, % at 16 µM;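 active = inhibition above about 50%, limit read from the data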
# WT yeast gro inh: growth inhibition of WT yeast, mitochondrial fusion screen; AID 1362; inhibition, % at 10 µM; mitochondrial fusion phenotypic screen, WT strain; 2.1% of 190,000 active; in the data active = inhibition above about 58%; tested in S. cerevisiae
# KCC2 sec1: KCC2 (human) modulation, secondary assay; shares compounds with Cl transport mod; normalised thallium flux (F/F0 slope) at 10 µM; 15% of 3,700 active; HEK293-KCC2, thallium flux, FluoZin2 fluorescence; hits give high values; AID 1713;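 active = thallium flux slope above the same plate's solvent-only control mean plus 3 SD; inconclusive = the two replicate wells disagree; inactive = no significant difference from solvent-only control wells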
# KCC2 bumet counter: thallium flux despite bumetanide block in KCC2 cells, secondary assay 3 | shares compounds with Cl transport mod | HEK293-KCC2 + bumetanide/ouabain, thallium flux FluoZin2; hits give high values | normalized thallium flux at 10 µM | 49% of 3,700 active | AID 1714;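 active = thallium entry rate above the same plate's blocked-transporter control wells by more than 3 SD; inconclusive = the two repeat wells disagree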;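 also: raw slope of fluorescence over initial fluorescence between 10 and 20 s after thallium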
# KCC2 sec2: KCC2 (human) modulation, second secondary assay | AID 1715 | HEK293-KCC2, thallium flux FluoZin2 fluorescence; actives lie on both sides; F/F0 rise rate, 10–20 s post-thallium | shares compounds with Cl transport mod | normalized thallium flux at 10 µM | 23% of 3,700 active;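 active = thallium flux slope more than 3 SD above or below the plate's solvent-only control mean, mostly below; inconclusive = the two repeat wells disagreed; inactive = no significant shift from solvent-only controls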;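 also: raw slope with 0.1% DMSO as baseline and bumetanide as block control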
# HEK293 Tl flux: counter-screen for KCC2 modulators: effect in parental HEK293 cells | AID 1716 | shares compounds with Cl transport mod | 46% of 3,700 active | thallium flux FluoZin2, ouabain; baseline-ratio fluorescence slope, 10–20 s after thallium | thallium flux rate (normalised fluorescence) at 10 µM;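 active = thallium flux rate significantly above the same plate's solvent-only control wells, beyond their mean plus 3 SD; inconclusive = the two replicate wells gave conflicting results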
# KCC2 ouabain: modulates human KCC2 on retest with ouabain; shares compounds with Cl transport mod; HEK293-KCC2, thallium flux FluoZin2 fluorescence; bidirectional: low = inhibitor, high = activator; raw Tl+ flux slope (below DMSO = inhibition, above = activation) at 10 µM; 48% of 3,700 active; AID 1717;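 active = thallium flux slope beyond 3 SD from same-plate DMSO control mean in most replicates, usually higher, sometimes lower; inconclusive = repeat tests gave conflicting results; inactive = no significant difference from controls in most replicates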;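 also: slope of initial-normalized fluorescence between seconds 10 and 20 after thallium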
# HEK293 Tl flux2: parental HEK flux effect, counter-screen 2; shares compounds with Cl transport mod; HEK293 parental, thallium flux FluoZin-2 fluorescence slope; thallium flux slope at 10 µM; 33% of 3,700 active;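 active = thallium flux slope above the same plate's solvent-control mean plus 3 SD in both duplicate wells; inconclusive = duplicate wells that disagreed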;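 also: run without ouabain in cells lacking the KCC2 cotransporter; slope of fluorescence scaled to its starting value between 10 and 20 s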
# Numbers without * were called inactive; ? = inconclusive; nt = no result shown. The list is not random: actives were taken first. Their share in the collection is about 12%.
SMILES,Cl transport mod,ROMK primary,Lmaj promast,Calpain2 inh,WT yeast gro inh,KCC2 sec1,KCC2 bumet counter,KCC2 sec2,HEK293 Tl flux,KCC2 ouabain,HEK293 Tl flux2
CCOC(=O)N1CCN(Cc2nc(C3CC3)no2)CC1,nt,-0.84,9,13,-10,nt,nt,nt,nt,nt,nt
CCN(CC)CC#CCOC(=O)C(O)(c1ccccc1)C1CCCCC1 (centres undefined),1.3,nt,23,30,10,0.0085,0.0058,0.035,0.0078,0.021,0.011
CCn1c(=O)c2cc(C(=O)N(C)c3cc(C)ccc3OC)sc2c2ccccc21,-3*,0.14,nt,-11,nt,0.0085,?,0.033,0.0056*,0.019,?
CN1/C(=C/C(=O)CSc2ccccc2C(=O)O)C(C)(C)c2ccccc21,-1.7,nt,nt,15,nt,nt,nt,nt,nt,nt,nt
COc1cc(C)nc(N2CCCC(C(=O)Nc3cc(Cl)ccc3OC)C2)n1 (centres undefined),-0.99,nt,2,-1,9,nt,nt,nt,nt,nt,nt
O=[N+]([O-])c1cccc(S(=O)(=O)NCCCN2CCOCC2)c1,0.23,0.038,11,13,1,nt,nt,nt,nt,nt,nt
O=[N+]([O-])c1ccc(Sc2cccc3cccnc23)c([N+](=O)[O-])c1,nt,1.5,96*,19,7,0.015*,0.053*,0.035,?,0.035*,0.013
O=C(NCCc1cn2ccccc2n1)c1cc(COc2ccc3ncccc3c2)on1,nt,-1.4,42,24,-9,0.0076,0.0064,0.03,0.0074,?,0.0097
O=C(/C=C/C=C/c1ccccc1)c1ccco1,-3.8,nt,nt,-26,nt,nt,nt,nt,nt,nt,nt
COc1ccc(C(=O)OCCN2CCOCC2)cc1,0.14,0.53,-9,-12,-1,nt,nt,nt,nt,nt,nt
CCC(=O)N1CCc2cc(S(=O)(=O)CCC(=O)Nc3c(C)n(C)n(-c4ccccc4)c3=O)ccc21,0.55,nt,-3,nt,nt,nt,nt,nt,nt,nt,nt
O=C(CN1C(=O)C2CCCCC2C1=O)Nc1nc(-c2ccccn2)cs1 (centres undefined),nt,-1.2,20,3,-2,0.0062,0.007*,0.032,0.0075,0.02,0.011
COc1ccccc1NC(=O)CN1C(=O)NC(CC(C)C)C1=O (centres undefined),-5*,nt,-1,8,-2,0.011,0.0072,0.035,0.0041,0.02,0.011
Cn1c(CSc2nc3ccccc3s2)nnc1SCC(=O)NCc1ccccn1,-4*,0.47,-8,-8,-6,0.0069,0.0044,0.03,0.0074,?,0.0095
Cc1onc(-c2ccccc2)c1C(=O)N1CCN(c2ncccn2)CC1,-0.51,0.58,-5,-6,2,nt,nt,nt,nt,nt,nt
CCC(C(=O)NC1CCCCC1)N(Cc1cccs1)C(=O)c1snc(C(N)=O)c1N (centres undefined),-0.93,nt,12,-55,21,nt,nt,nt,nt,nt,nt
S=C1NC2(CCCCCC2)N=C1c1ccccc1,4.6*,-0.15,10,1,23,0.01,0.016*,0.038,?,?,0.013
Cc1ccc(C)c(N2CCN(C(=O)CN3C(=S)NC(C)(C)CC3C)CC2)c1 (centres undefined),1.3,0.63,11,21,9,nt,nt,nt,nt,nt,nt
C/C(=N/NC(=S)Nc1cccc(C)c1)c1cccc([N+](=O)[O-])c1,30*,-1.1,-6,20,56,0.0087,0.037*,?,0.037*,0.036*,0.027*
O=C(CSc1nccc(=O)[nH]1)N1CCc2ccccc2C1,-4.9*,-0.52,-6,-4,-8,0.0057,0.005,0.023*,0.0069,0.015*,0.0092
CCOc1ccc(C(=O)NCCc2ccccc2)cc1,-0.2,0.88,0,-11,7,nt,nt,nt,nt,nt,nt
